Test systems include EKVX NSCLC; SN12C renal; UO-31 renal; TK-10 renal; ACHN renal; CAKI-1 renal; A498 renal; CCRF-CEM leukemia; MOLT-4 leukemia; SR leukemia; RPMI-8226 leukemia; OVCAR-8 ovarian; OVCAR-5 ovarian; OVCAR-4 ovarian; SK-OV-3 ovarian; IGROV1 ovarian; OVCAR-3 ovarian; HS 578T breast; NCI/ADR-RES ovarian.
What all share (assay): NCI-60 one-dose screen, 48 h (100 = growth as untreated, 0 = no growth, -100 = all killed)
Settings in all cases: 10 µM

We go through eight molecules from PubChem BioAssay (NCI).

This is part of a sample that, as a whole, favours compounds with a hit. Of some 83,000 tested, about 20% had one in any assay.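 A percent growth of 40 corresponds to 60% growth inhibition; 0 means no net growth; -100 means all cells died. Active threshold: below 10.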 Unmarked numbers belong to inactive results. The source made the active and inactive calls.

Turning to `O=C(CNc1nnc(-c2cccnc2SCc2ccccc2)s1)Nc1nc(Cl)cc(Cl)n1`, the growth with EKVX NSCLC is 112%; in the assay with SN12C renal, 103%; in the assay with UO-31 renal, 77.4%; in the assay on TK-10 renal, 125%; in the assay on ACHN renal, 119%; in the assay with CAKI-1 renal it was 102%. Besides, the growth in the assay with A498 renal was 121%; with CCRF-CEM leukemia, 102%; in the assay with MOLT-4 leukemia, 95.4%; in the assay on SR leukemia, 98.5%; in the assay on RPMI-8226 leukemia, 108%; in the assay on OVCAR-8 ovarian, 118%. The growth was 109% in the assay with OVCAR-5 ovarian; 103% in the assay with OVCAR-4 ovarian; 99.2% in the assay on SK-OV-3 ovarian; 96.6% in the assay on IGROV1 ovarian; 106% with OVCAR-3 ovarian; 130% in the assay with HS 578T breast. In addition, the growth with NCI/ADR-RES ovarian was 114%.
As to `O=C1/C(=C/c2cccc(F)c2)Cc2ccccc21`, the growth in the assay on SN12C renal is 98.6%; in the assay on UO-31 renal, 92.8%; with TK-10 renal, 94.2%; in the assay with ACHN renal, 102%; with CAKI-1 renal, 82.9%; in the assay with MOLT-4 leukemia it was 112%. Further, the growth in the assay with RPMI-8226 leukemia is 93.3%; in the assay with OVCAR-8 ovarian, 97.4%; in the assay on OVCAR-5 ovarian it was 120%; in the assay on OVCAR-4 ovarian it was 97.5%; with SK-OV-3 ovarian it was 108%; with IGROV1 ovarian it was 99.6%. Besides, the growth is 113% in the assay on OVCAR-3 ovarian, 181% in the assay on HS 578T breast and 102% with NCI/ADR-RES ovarian.
Take `Clc1ccc2c(c1)C(N1CCNCC1)=Nc1ccccc1O2`: the growth is 64.6% in the assay on EKVX NSCLC; 57.8% with SN12C renal; 28.3% in the assay on UO-31 renal; 64.9% in the assay with TK-10 renal; 46% in the assay on ACHN renal; 36.5% in the assay on CAKI-1 renal. Further, the growth with A498 renal was 25.2%; in the assay on CCRF-CEM leukemia it was 58.5%; in the assay on MOLT-4 leukemia it was 20%; in the assay with SR leukemia, 3.72% (active); in the assay with RPMI-8226 leukemia, 50%; with OVCAR-8 ovarian, 73.2%. Besides, the growth in the assay with OVCAR-5 ovarian was 69%; in the assay with OVCAR-4 ovarian, 41.1%; in the assay on SK-OV-3 ovarian, 67%; with IGROV1 ovarian, 48.1%; with OVCAR-3 ovarian it was 46.6%; in the assay with HS 578T breast, 60.7%. The growth with NCI/ADR-RES ovarian was 62.8%.
Take `O[C@@H]1CO[C@H]2[C@@H]1OC[C@@H]2O`: the growth is 87.6% in the assay on EKVX NSCLC; 103% in the assay on SN12C renal; 117% with TK-10 renal; 98.9% in the assay on ACHN renal; 79.2% with CAKI-1 renal; 101% in the assay with CCRF-CEM leukemia. In addition, the growth is 116% with MOLT-4 leukemia; 112% in the assay with SR leukemia; 112% in the assay with RPMI-8226 leukemia; 102% with OVCAR-8 ovarian; 92.6% in the assay with OVCAR-5 ovarian; 121% in the assay on OVCAR-4 ovarian. The growth with SK-OV-3 ovarian is 115%; with OVCAR-3 ovarian it was 120%; in the assay on NCI/ADR-RES ovarian, 104%.
Turning to `Nc1nc(Cn2c(-c3nonc3N)nc3ccccc32)nc(N2CCCCC2)n1`, the growth in the assay on SN12C renal is 98.2%; in the assay on TK-10 renal it was 109%; with ACHN renal, 95.3%; in the assay on CAKI-1 renal, 85.8%; with A498 renal it was 88.6%; in the assay with CCRF-CEM leukemia it was 85.7%. The growth was 83.2% in the assay with MOLT-4 leukemia; 58.9% with SR leukemia; 68% in the assay on RPMI-8226 leukemia; 93.2% with OVCAR-8 ovarian; 109% in the assay on OVCAR-5 ovarian; 107% with OVCAR-4 ovarian. Further, the growth was 79.1% in the assay with SK-OV-3 ovarian, 95.6% with OVCAR-3 ovarian, 97.2% in the assay on HS 578T breast and 83.3% with NCI/ADR-RES ovarian.
For the molecule `O=C1Cc2cc(CCN3CCN(c4nsc5ccccc45)CC3)c(Cl)cc2N1`, the growth was 88.1% with EKVX NSCLC; 91% in the assay on SN12C renal; 58.8% in the assay with UO-31 renal; 104% in the assay on TK-10 renal; 95.6% in the assay with ACHN renal; 86.6% with CAKI-1 renal. Moreover, the growth in the assay with CCRF-CEM leukemia was 9.84% (active); in the assay on MOLT-4 leukemia it was 81.8%; in the assay with SR leukemia, 86%; with RPMI-8226 leukemia, 78.9%; in the assay on OVCAR-8 ovarian it was 93.7%; in the assay with OVCAR-5 ovarian it was 108%. The growth was 84.1% in the assay with OVCAR-4 ovarian; 121% in the assay with SK-OV-3 ovarian; 101% in the assay with IGROV1 ovarian; 97.6% with OVCAR-3 ovarian; 103% in the assay with HS 578T breast; 98.4% in the assay with NCI/ADR-RES ovarian.
Consider `COC(=O)c1c[nH]c2cc(OC(C)C)c(OC(C)C)cc2c1=O`, for which the growth with EKVX NSCLC was 98.8%; in the assay with SN12C renal it was 108%; with UO-31 renal, 84%; with TK-10 renal, 113%; with ACHN renal, 100%; with CAKI-1 renal, 97.2%. Besides, the growth in the assay on A498 renal is 103%; in the assay with CCRF-CEM leukemia, 80.9%; with MOLT-4 leukemia, 109%; in the assay on SR leukemia, 97%; in the assay with RPMI-8226 leukemia it was 96.9%; in the assay with OVCAR-8 ovarian, 58.8%. Further, the growth was 106% in the assay on OVCAR-5 ovarian; 109% in the assay with OVCAR-4 ovarian; 55.2% with SK-OV-3 ovarian; 139% in the assay with IGROV1 ovarian; 113% in the assay with OVCAR-3 ovarian; 101% with NCI/ADR-RES ovarian.
As for `COc1ccc2nc3cc(Cl)ccc3c(Nc3cc(CN4CCCC4)c(O)c(CN4CCCC4)c3)c2n1`, the growth in the assay on EKVX NSCLC is 8.66% (active); in the assay with SN12C renal it was 10.7%; in the assay on UO-31 renal it was 18.9%; with TK-10 renal it was 21.4%; in the assay on ACHN renal, 22.9%; with CAKI-1 renal, -4.38% (active). In addition, the growth in the assay with A498 renal is -17.4% (active); with CCRF-CEM leukemia, 2.85% (active); in the assay with MOLT-4 leukemia, -25.2% (active); with SR leukemia, -18.6% (active); in the assay on RPMI-8226 leukemia, -3.6% (active); in the assay with OVCAR-8 ovarian, 10.5%. For the same molecule, the growth in the assay with OVCAR-5 ovarian was 6.64% (active); in the assay on OVCAR-4 ovarian, -16.3% (active); with SK-OV-3 ovarian it was 29.8%; in the assay with OVCAR-3 ovarian, 23.9%; in the assay with HS 578T breast, 15.5%; in the assay on NCI/ADR-RES ovarian, 10.1%.
